From PubChem BioAssay AID900 (National Center for Advancing Translational Sciences (NCATS), 2007)
Where “and” joins values, the source holds several entries; their conditions need not be identical. Equal entries are not always repeated. Among all 75,000 compounds or so, about 20 (0.03%) were called active. Inconclusive results (about 1%) are left out. The list is a sample of the results. Unmarked numbers belong to inactive results. The call rests on the fitted dose curve; in most records, active means well fitted inhibition curve with a large enough effect; inconclusive means small, poorly fitted or top-dose-only effect; inactive means flat fitted curve, though single readings scatter. Square brackets hold non-standard residues; d marks the D form. Side chains are listed from the residue outwards. Peptide text beside a SMILES is read from it. * marks the point of attachment. X1 = CCC(C)C(N)C1=NC(C(=O)*)CS1; Orn = NCCC[CH](N)C(=O)O

Molecular target: Caspase-1 (Homo sapiens) (UniProt P29466)
Experiment: qHTS Assay for Allosteric/Competitive Inhibitors of Caspase-1
Settings: Caspase-1 enzyme, Ac-WEHD-AFC fluorogenic rate; series mostly up to 57.5 µM
Text: NIH Molecular Libraries Screening Centers Network [MLSCN]
NIH Chemical Genomics Center [NCGC]
PI Name: Dr. James Wells,
Dr. Enrique Perez-Paya, Dr.Janice Williams, Dr. Dennis Wolan, a person
The caspases (Cysteine Aspartyl Protease) comprise a related family of 14 dimeric proteases that are critical mediators of apoptosis (programmed cell death) and inflammation. The caspases represent an important class of drug targets for stroke, ischemia, cancer and inflammatory diseases. […] One goal of this project was to identify compounds that act as allosteric inhibitors via stabilizing the procaspase form of the enzyme. Previous work in Well's laboratory has shown that such allosteric inhibitors can be identified and these act by binding at the dimer interface of enzyme (Hardy, Lam et al., 2004).
The biochemical assay was configured using purified caspase 1 at a high enzyme concentration to promote formation of the homodimers and thus facilitate the identification of allosteric inhibitors. The overall goal was to identify reversible inhibitors with better drug-like properties than the currently available set of aspartyl-containing peptidomimetics that covalently bind the active site. Caspase 1 was assayed using the profluorescent substrate Ac-WEHD-AFC. After initiation of the assay with substrate the plates were rapidly read using an automated robotic system (Kalypsys, Inc.) to maintain consistent timing. A kinetic mode of detection was used where the initial rate was collected (estimated final product formation was ~10%). Compounds were screened as a concentration-titration series that ranged from 57 uM to 0.7 nM. Below is the protocol used for caspase 1.
NCGC Assay Protocol Summary:
Caspase 1 was prepared in buffer (50 mM HEPES pH 7.5, 50 mM KCl, 200 mM NaCl, 10 mM DTT, 0.1% CHAPS) at a concentration of 66.6 nM and 3 uL was dispensed to all wells using black solid Kalypsys 1536-well plates. 20 nL of DMSO containing compounds was added using a pin-tool (Kalypsys Inc.) to columns 5-48. Then 20 nL of DMSO solution from a control plate was added to columns 1-4. Controls were: Column 1, 16 point titration with each concentration in duplicate (1:1 dilutions in DMSO; final starting concentration was 57 uM) of the caspase 1 inhibitor Ac-WEHD-CHO (Alexis Biochemicals); Column 2, a 16 point titration with each concentration in duplicate of the free AFC fluorophore prepared in DMSO (Alexis Biochemicals), final starting was 40 uM; Column 3 neutral (DMSO only) control; Column 4: DMSO alone, to serve as a negative control (no substrate was added). Then 1 uL of 20 uM the substrate Ac-WEHD-AFC (Alexis Biochemicals) prepared in the same buffer was dispensed to all wells except columns 2 and 4 and the plates were immediately transferred (< 1 min) to the Viewlux. The plates were then exposed using 405 nm excitation/520 nm emission filters for 4 sec and read at 20 sec intervals for 3 min. Final enzyme concentration was 50 nM and the final substrate concentration was 5 uM.
Concentration-response curves were fitted to the data calculated from slope of the linear regression of fluorescent intensity versus time (the rate). The concentration-effect curves were then classified based on curve quality (r2), response magnitude and degree of measured activity. […] Inconclusive compounds had appreciable concentration-dependent effects on both the measured rate and the interpolated basal fluorescence intensity at the start of the reaction but where the basal fluorescent intensity was marginal (e.g. < 10-fold). Inconclusive compounds also encompass highly fluorescent compounds (>100-fold increases in fluorescent intensities values relative to controls) where artificial concentration-dependent decreases in the rate occurred at high compound concentrations due to fluorescent interferences.
Keywords: Caspase 1, proteases, profluorescent, MLSMR, MLSCN, NIH Roadmap, qHTS, NCGC

Structure (SMILES)	activity change, negative = inhibition
CCCN1Cc2cccc(C(=O)NCc3ccccc3)c2C1=O	inactive
COC(=O)C1=C(C)N(Cc2ccccc2)C2=C3C(=O)N(c4ccccc4)C(=O)C3[C@@](O)(C(=O)OC)C(=O)N2C1c1ccccc1 (stereo not given in full)	2.38% [at 11.5 µM]
CCS(=O)(=O)N(C)[C@@H]1c2cc(C#N)ccc2OC(C)(C)[C@H]1O	inactive
CC(C)C(N)C(=O)OCCOCn1cnc2c(=O)[nH]c(N)nc21 (stereo not given)	inactive
CN(CCOc1ccc(CC2SC(=O)NC2=O)cc1)c1ccccn1 (stereo not given)	inactive
CC(C)C(=O)Nc1cccc(C(=O)Nc2ccc3c(c2)OCO3)c1	inactive
O=C(O)C(O)[C@@](O)(Cc1ccc(O)cc1)C(=O)O (stereo not given in full)	inactive
CCOC(=O)C1C(=O)C=C(c2ccc(OC)cc2)CC1c1ccco1 (stereo not given)	inactive
COc1ccc(/C=C/NC(=O)Cc2ccc(OC)c(OC)c2)cc1	-0.944% [at 11.5 µM] and -1% [at 11.5 µM]
C=CC(=O)c1ccc2ccccc2c1	inactive
CC1(C)OC2CO[C@]3(COS(N)(=O)=O)OC(C)(C)OC3C2O1 (stereo not given in full)	inactive
O=C(c1cnccn1)N1CCC2(CCCN(Cc3ccccc3)C2)CC1	inactive
CCN1CCCC1CNC(=O)Cn1cnc2ccc(S(=O)(=O)N3CCC(C)CC3)cc2c1=O (stereo not given)	inactive
CCCCNc1nc(C)nc2c1nc(-c1ccccc1)n2CCCCN(CC)CC	inactive
CC1OC(OCC2OC(Oc3c(-c4ccc(O)c(O)c4)oc4cc(O)cc(O)c4c3=O)C(O)C(O)C2O)[C@@H](O)C(O)C1O (stereo not given in full)	inactive
COc1ccc(CCC(=O)c2c(O)cc(OC3OC(CO)C(O)C(O)C3O[C@@H]3OC(C)C(O)C(O)C3O)cc2O)cc1O (stereo not given in full)	inactive
CC(=O)OCC1OC(C#CCCCc2ccccc2)C=CC1OC(C)=O (stereo not given)	-0.276% [at 11.5 µM] and -3.22% [at 11.5 µM]
CN(C)CCCCNC(=O)c1ccc(Cc2nc3ccccc3[nH]2)cc1	inactive
COC(=O)c1ccc(C23CC4(C2)[C@H](CN(Cc2cccnc2)[C@@H]4c2ccccc2)C3c2ccc(Cl)nc2)cc1 (stereo not given in full)	inactive
CN(C)/C=N/c1cc(=O)n(C)c(=O)n1CC1CC1	inactive
CS(=O)(=O)N(CC(=O)NCc1ccco1)c1ccc2c(c1)OCO2	inactive
CO[C@H]1COC(=O)[C@H](Cc2ccccc2)NC(=O)C/C=C\[C@@H](C)[C@H](OC)COC(=O)C/C=C\[C@@H]1C	-1.56% [at 11.5 µM]
O=C1NS(=O)(=O)c2ccccc21	inactive
CC1(C)C=CC(=O)[C@]2(C)C1CC(=O)[C@]1(C)C2CC[C@@]2(C)C(c3ccoc3)OC(=O)C3OC321 (stereo not given in full)	inactive
CC(=O)OCC(=O)[C@@]1(O)CCC2C3CCC4=CC(=O)CC[C@]4(C)C3C(=O)C[C@]21C (stereo not given in full)	inactive
COC1[C@H](OC(N)=O)C(O)[C@H](Oc2ccc3c(O)c(NC(=O)c4ccc(O)c(CC=C(C)C)c4)c(=O)oc3c2C)OC1(C)C (stereo not given in full)	inactive
CC(CCO)Nc1nc2c([nH]1)c(=O)n(C)c(=O)n2C (stereo not given)	inactive
C=CCN(c1ccc(C(N)=O)cc1)S(C)(=O)=O	inactive

Structure (SMILES)	activity change, negative = inhibition
CCCCNc1nc2c(c(=O)[nH]c(=O)n2C)n1CCOc1ccccc1	inactive
CCCc1nc2c(C)cc(-c3nc4ccccc4n3C)cc2n1Cc1ccc(-c2ccccc2C(=O)O)cc1	inactive
CCc1c(C)sc(NC(=O)OC)c1C(=O)N1CCOCC1	inactive
COC(=O)[C@@H]1CC[C@H](C)[C@@H](c2ccc(C)cc2)N1C(=O)c1ccc(/C=N\O[C@@H](C)c2cn([C@H](CO)Cc3ccccc3)nn2)cc1	-0.293% [at 11.5 µM] and 3.03% [at 11.5 µM]
CO[C@H]1COC(=O)[C@@H](OCc2ccccc2)/C=C\[C@H](C)[C@@H](OC)COC(=O)[C@H](OCc2ccccc2)/C=C\[C@@H]1C	-1.1% [at 11.5 µM]
CCOC(=O)N1CCN(C(=O)c2cn(C)c3ccc(S(=O)(=O)N4CCCC4)cc3c2=O)CC1	inactive
COC(=O)[C@@H]1C[C@@]2(O)[C@@H](O)[C@@H](O)[C@@H](O)C[C@H]2N1Cc1ccc(C)s1	inactive
C/C(Cl)=C\Cn1c(Nc2cccc(C)c2)nc2c1c(=O)n(C)c(=O)n2C	inactive
CC(C)[C@H]1CC[C@@H](C)C[C@H]1O	inactive
CCC(=O)Nc1nc(OC)cc(OC)n1	inactive
Nc1nc2c(nc(Cl)n2C2OC(CO)C(O)C2O)c(=O)[nH]1 (stereo not given)	inactive
CC(=O)OCC(=O)[C@@]1(O)CCC2C3CCC4=CC(=O)CC[C@@]4(C)[C@]3(F)C(O)C[C@]21C (stereo not given in full)	inactive
O=c1c(O)c(-c2ccc(O)cc2)oc2ccccc12	inactive
C=CCn1c(SCc2cc(C(=O)OC)c(C)o2)nnc1-c1ccncc1	inactive
C[C@@H](c1ccccc1)N1C(=O)[C@H]2[C@H]3[C@H](O)[C@H](O)C/C(=N/OC[C@@H](O)COCc4ccco4)[C@@H]3CC[C@@H]2C1=O	-0.613% [at 11.5 µM]
CCCCCCCCCCCCCCCC(=O)OC/C=C(C)/C=C/C=C(C)/C=C/C1=C(C)CCCC1(C)C	inactive
Cn1c(N)c(C(=O)COC(=O)c2cc(C(F)(F)F)nc3c(C(F)(F)F)cccc23)c(=O)n(C)c1=O	inactive
COc1cccc([C@H](O)Cn2cc(-c3ccc(CON=C(C)C)cc3)nn2)c1	-1.21% [at 11.5 µM]
CC1(C)OC2CC3C4CCC5=CC(=O)CCC5(C)C4(F)C(O)CC3(C)[C@]2(C(=O)CCl)O1 (stereo not given in full)	inactive
CC(C)c1ccc(OCC(O)Cn2cnc3ccccc32)cc1 (stereo not given)	inactive
CCC(C)C(N)C1=NC(C(=O)NC(CC(C)C)C(=O)NC(CCC(=O)O)C(=O)NC(C(=O)NCCCCC2NC(=O)C(CC(N)=O)NC(=O)C(CC(=O)O)NC(=O)C(Cc3cnc[nH]3)NC(=O)C(Cc3ccccc3)NC(=O)C(C(C)CC)NC(=O)C(CCCN)NC2=O)C(C)CC)CS1 (stereo not drawn) (cyclo(DNK([Ile-Glu-Leu-X1])[Orn]IFH); configuration not given here)	inactive
COC(=O)[C@@H]1C[C@@]2(O)[C@H](O)[C@H](O)[C@H](O)C[C@H]2N1CC1CCCCC1	inactive
CCCN1[C@H](C(=O)OC)C[C@@]2(O)[C@@H](O)[C@@H](O)[C@@H](O)C[C@@H]12	inactive
CCOC(=O)N/N=C1/C[C@@H](O)[C@@H](O)[C@@H]2[C@@H]3C(=O)N(CC)C(=O)[C@H]3CC[C@H]12	0.333% [at 11.5 µM]
CSc1nnc2c(n1)OC(c1ccsc1)N(C(C)=O)c1ccccc1-2 (stereo not given)	inactive
COc1ccc(COC(=O)N/N=C2/C[C@@H](O)[C@@H](O)[C@@H]3[C@@H]4C(=O)N([C@@H](C)c5ccccc5)C(=O)[C@H]4CC[C@@H]23)cc1	-3.18% [at 11.5 µM]
C/C=C(/C)C(=O)OC1Cc2c(ccc3ccc(=O)oc23)OC1(C)C (stereo not given)	inactive
